Most compounds without a hit are left out; they make up all but 4.3% or so of the library.
ADAM10 inh = inhibitors of human ADAM10; O14672; recombinant ADAM10, EDANS/DABCYL FRET peptide cleavage, 3 h; inhibition, % at 7 µM; 0.62% of 370,000 active;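 active = inhibition above a per-campaign cutoff equal to the mean of compounds falling between control-based bounds plus 3 SD, cut at about 20% in these data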
FAS-TE inh = blocks the thioesterase domain of human fatty acid synthase | recombinant FAS-TE, OMFH fluorogenic substrate, fluorescence endpoint | inhibition, % at 15 µM | 0.67% of 360,000 active | AID 602261;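 active = compounds whose normalised, plate-corrected inhibition of enzyme fluorescence in the single-dose primary screen is 50% or more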
ADAM17 inh = ADAM17 inhibition, QFRET primary screen; P78536; recombinant ADAM17, EDANS/DABCYL FRET peptide cleavage; inhibition, % at 6.95 µM; 0.83% of 370,000 active; AID 720648;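 active = inhibition above the mean of compounds lying between control limits plus 3 SD, set per campaign, cut at about 8.5% in these data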
GRIN3A LBD mod = modulators (binders) of human NR3A ligand-binding domain; 2.5% of 340,000 active; AID 1259313; Tm shift relative to glycine control, % at 25 µM; NR3A LBD differential scanning fluorimetry, Tm shift; 0% = protein alone, 100% = glycine-bound protein;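 active = melting temperature shift of at least 10% of the positive control shift, at one fixed dose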
HGIII-sPLA2 inh = Inhibits HGIII-sPLA2 liposome hydrolysis, primary screen. QFRET BODIPY PC-A2 liposome hydrolysis, fluorescence. inhibition, % at 12.2 µM. Q9NZ20. 0.56% of 370,000 active;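 active = inhibition above mean plus 3 SD of compounds lying within the high and low control bounds, cut at about 19% in these data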
Target sequence (Q9NZ20 whole entry, looked up): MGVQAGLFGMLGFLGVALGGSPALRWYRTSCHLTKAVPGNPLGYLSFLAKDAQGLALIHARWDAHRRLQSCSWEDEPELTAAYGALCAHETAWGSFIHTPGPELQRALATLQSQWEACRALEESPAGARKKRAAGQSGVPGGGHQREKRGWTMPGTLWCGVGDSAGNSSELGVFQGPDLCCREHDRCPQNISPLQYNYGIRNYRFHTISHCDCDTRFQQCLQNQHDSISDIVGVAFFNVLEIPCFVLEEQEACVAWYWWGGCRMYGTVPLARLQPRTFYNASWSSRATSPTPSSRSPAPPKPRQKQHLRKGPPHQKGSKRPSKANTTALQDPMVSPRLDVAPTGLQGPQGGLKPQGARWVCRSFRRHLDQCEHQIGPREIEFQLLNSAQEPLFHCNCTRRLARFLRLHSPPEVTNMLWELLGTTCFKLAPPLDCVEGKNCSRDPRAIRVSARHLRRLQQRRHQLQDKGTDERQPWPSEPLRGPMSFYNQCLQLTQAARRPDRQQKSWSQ
A number is an active result; - = inactive; . = not tested or not shown.

SMILES	ADAM10 inh	FAS-TE inh	ADAM17 inh	GRIN3A LBD mod	HGIII-sPLA2 inh
Cc1cccc(-c2cccc3c4c([nH]c23)[C@@H]2C[C@H](N(C)C(=O)Nc3ccccc3C)[C@H]([C@H](C)O)CN2CC4)c1	-	.	-	.	-
CCc1cccc2c(/C=N/NC(=O)c3cccc(S(=O)(=O)Nc4ccccc4Cl)c3)c[nH]c12	-	-	-	27	-
Cc1ccc(-c2cc(C(=O)N/N=C/C(Br)=C/c3ccccc3)n[nH]2)o1	-	-	-	29.0	-
CC(=O)Nc1ccc(S(=O)(=O)Nc2cc(C)c(-n3nc4ccccc4n3)cc2O)cc1	-	-	-	10	-
CCC[C@H]1[C@@H](OC(=O)NCc2ccc(Cl)cc2)CC[C@@]23CCCN2C(=O)CCC[C@@H]13	-	.	-	.	-
CC(C)(C)c1ccc(S(=O)(=O)N2CCCC2C(=O)N2CCN(c3ccccc3)CC2)cc1 (configuration not stated)	-	.	-	.	-
CCn1c(SCC(=O)Nc2ccc(C(C)=O)cc2)nc2c([nH]c3ccccc32)c1=O	-	-	-	14	-
O=C(N/N=C/c1cccs1)c1cc(-c2ccc(Cl)s2)[nH]n1	-	-	-	32.9	-
CS/C(N)=N/N=C/c1cc(C)ccc1O	-	-	-	-	-
COC(=O)[C@]12C[C@H](CC(=O)NCc3cccc4ccccc34)C(=O)N(CCC3=CCCCC3)C1=C[C@H](C(C)(C)C)O[C@@H]2C	-	.	-	.	-
CC(C)[C@H]1/C(=C/C2CC2)N2C(=O)C[C@H](c3ccccc3)N=C2N1C	-	.	-	.	-
C[C@@H](N)P(=O)(O)C[C@H](Cc1ccccc1)C(=O)O	-	.	-	.	-
CNC(=O)C(NC(=O)CNC(=O)c1ccc(Cl)cc1)C(C)(C)C (configuration not stated)	-	-	-	-	-
CC1=C(C(=O)N2CCOCC2)CC(CC(=O)NCc2cccs2)C(=O)N1Cc1ccc(C(C)(C)C)cc1 (configuration not stated)	-	-	-	.	-
CC(=O)Nc1cc([N+](=O)[O-])ccc1N1CCOCC1	-	-	-	-	-
CCCC(=O)Nc1nc2ccc(OC)cc2s1	-	-	-	-	-
C=CCN1C(=O)/C(=C2/Sc3ccc(OC)cc3N2C)SC1=NCc1ccccc1	-	-	-	-	-
Cc1ccc2nc(N/N=C/c3ccccc3F)nc(-c3ccccc3)c2c1	-	-	-	13	-
Cc1cccc(NC(=O)c2cccc(NS(=O)(=O)c3ccc(Cl)cc3)c2)c1	.	-	.	12.0	.
CC(=O)Nc1ccc(/C=N\NC(=O)c2cccc(S(=O)(=O)N(C)C)c2)cc1	-	.	-	.	-
CCOc1ccc(NC2=C(Cl)C(=O)N(C3CCCCC3)C2=O)cc1	-	-	-	17	-
CSc1nc(N)nc(SCC(=O)c2ccc(C)cc2)c1C#N	-	-	-	20	-
O=C(C[C@H]1C[C@H](C(=O)N2CCOCC2)[C@@]2(CCC3CCCC3)c3[nH]c4cc(-c5ccco5)ccc4c3CCN2C1=O)NCc1ccco1	-	-	-	-	-
O=C(NN=Cc1ccc(O)c(O)c1)c1ccccc1	.	-	.	.	.
COc1cc(NC(=O)Nc2ccc3c(c2)OCO3)cc(OC)c1OC	-	-	-	26	-
SMILES	ADAM10 inh	FAS-TE inh	ADAM17 inh	GRIN3A LBD mod	HGIII-sPLA2 inh
CCNC(=S)Nc1ccc(C)c(S(=O)(=O)Nc2ccccc2OC)c1	-	-	-	-	-
CCOc1ccc(S(=O)(=O)Nc2nc3ccccc3nc2N2CCN(C)CC2)cc1	-	-	-	-	-
CC(=O)OCC(=O)C1CCC2C3CC=C4CC(O)CCC4(C)C3CCC12C (configuration not stated)	-	-	-	-	-
CC(=O)Nc1ccc(S(=O)(=O)Nc2nc3ccccc3nc2Nc2cccc(O)c2)cc1	-	-	-	19	-
CCc1cccc(CC)c1NC(=O)C1SC(=Nc2ccccc2C)C(c2nc3ccccc3s2)=C1N (configuration not stated)	22	-	-	19	-
COc1ccc(C(=O)Nc2cc(C(F)(F)F)ccc2-n2cnc3ccccc32)cc1	-	-	-	14	-
Cc1cccc(OCC(=O)Nc2ccc3c(c2)OCO3)c1C	-	-	-	23	-
Cc1ccc(S(=O)(=O)N(C)CC(=O)NNC(=O)Cc2cccc(F)c2)cc1	-	-	-	-	-
COC(=O)[C@]12C[C@H](CC(=O)N3CCSCC3)C(=O)N(CCc3ccc(OC)c(OC)c3)C1=C[C@H](C(C)C)O[C@@H]2C1CC1	-	.	-	.	-
CNS(=O)(=O)c1cccc(C(=O)OCC(=O)c2ccc[nH]2)c1	-	-	-	39	-
CC1(C)c2[nH]c3ccccc3c2C[C@H]2C(=O)N(Cc3cccc(F)c3)C(=O)N21	-	-	-	-	-
O=C(Cn1nnc2ccccc2c1=O)NCCc1ccc(Cl)cc1Cl	-	-	-	-	-
